Pol beta inh – blocks human DNA polymerase beta activity | Pol beta primer extension/strand displacement, fluorescence kinetic | Potency, µM (doses to about 114 µM), for the others: top-dose activity change, negative = inhibition, usual class: inhibitors | actives 1.3% (n = 340,000); also: % is scaled to controls: 0 for no effect and ±100 for the full control effect
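Kinetic readout of DNA synthesis with strand displacement by Pol beta. Compound and 10 nM enzyme sit 15 min at room temperature; 50 nM substrate starts the reaction, read immediately and at 10 min.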
POLI inh – inhibitors of human DNA polymerase iota; Q9UNA4; Pol iota fluorescent replication assay, 10 min; Potency, µM (series often up to 115 µM), without a hit: top-dose activity, negative = inhibition, actives largely listed as inhibitors; actives 1% (n = 390,000); AID 588590
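Pol iota at 10 nM preincubated 15 min with compounds at room temperature; reaction started with fluorescent substrate, 50 nM final. Fluorescence read kinetically at 0 and 10 min; buffer-only wells as negative control.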
POLK inh – inhibitors of human DNA polymerase kappa; Q9UBT6; purified Pol kappa, fluorescent DNA synthesis assay, 10 min; Potency, µM (titrated, usually from 107 µM), for the others: at the top dose activity, negative = inhibition, usual class: inhibitors; actives 0.53% (n = 400,000); also: % is scaled to controls: 0 for no effect and ±100 for the full control effect
Target sequence (Q9UBT6 whole entry, looked up): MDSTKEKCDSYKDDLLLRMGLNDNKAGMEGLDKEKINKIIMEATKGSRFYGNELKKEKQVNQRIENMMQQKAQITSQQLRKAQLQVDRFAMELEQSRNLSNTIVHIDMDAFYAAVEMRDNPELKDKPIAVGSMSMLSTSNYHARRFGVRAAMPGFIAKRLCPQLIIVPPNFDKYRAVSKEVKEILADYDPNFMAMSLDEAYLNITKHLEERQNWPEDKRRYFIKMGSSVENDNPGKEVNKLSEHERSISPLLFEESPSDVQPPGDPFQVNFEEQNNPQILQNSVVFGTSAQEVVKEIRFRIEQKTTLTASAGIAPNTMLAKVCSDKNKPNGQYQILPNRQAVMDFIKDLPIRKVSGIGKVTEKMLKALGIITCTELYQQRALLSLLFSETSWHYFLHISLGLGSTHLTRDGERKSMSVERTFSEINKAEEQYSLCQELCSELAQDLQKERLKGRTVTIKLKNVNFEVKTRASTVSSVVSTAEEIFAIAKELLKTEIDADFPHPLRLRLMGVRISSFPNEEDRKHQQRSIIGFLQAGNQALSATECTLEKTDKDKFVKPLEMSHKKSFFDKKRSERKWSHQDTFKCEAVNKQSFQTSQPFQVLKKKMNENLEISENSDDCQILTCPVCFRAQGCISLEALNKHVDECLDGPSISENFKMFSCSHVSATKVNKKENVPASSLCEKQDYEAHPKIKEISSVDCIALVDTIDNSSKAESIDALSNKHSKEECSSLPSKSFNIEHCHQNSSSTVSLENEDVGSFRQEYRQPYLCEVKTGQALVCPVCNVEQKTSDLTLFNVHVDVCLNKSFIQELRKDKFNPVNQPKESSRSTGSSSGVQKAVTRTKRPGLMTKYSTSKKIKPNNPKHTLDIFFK
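First, compounds were pin-transferred onto 10 nM Pol kappa. After 15 min at room temperature, substrate was added to 50 nM final. Fluorescence was then measured kinetically at 0 and 10 min.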
POLH inh – inhibitors of human DNA polymerase eta. Q9Y253. recombinant Pol eta, fluorescent DNA replication assay. Potency, µM (doses to about 114 µM), without a hit: top-dose activity change, negative = inhibition, most hits filed as inhibitors. actives 1.2% (n = 390,000); also: % is scaled to controls: 0 for no effect and ±100 for the full control effect
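Fluorescent replication assay: 50 nM final substrate added after a 15 min room-temperature compound preincubation with 10 nM enzyme. Signal taken at 0 min and again at 10 min.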
FEN1 inhibitor – human FEN1 inhibition. AID 588795. Potency, µM (top dose mostly 114 µM), inactives show at the top dose activity change, negative = inhibition, usual class: inhibitors. Recombinant FEN1 flap cleavage, fluorescence, 15 min. actives 0.35% (n = 390,000); also: % is scaled to controls: 0 for no effect and ±100 for the full control effect; nearly all actives have a fitted effect of over 65% in size
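In this screen, 50 nM flap DNA substrate was added to 10 nM FEN1 pretreated with compound for 15 min at room temperature; cleavage was followed with reads at 0 and 15 min, and Hill fitting gave concentration–response parameters.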
WRN inhibitor – blocks human WRN helicase; WRN helicase unwinding, fluorescent forked duplex, kinetic; Potency, µM (series often up to 114 µM), for inactives: at the highest dose activity change, negative = inhibition, actives largely listed as inhibitors; actives 0.46% (n = 360,000); AID 651768; also: % is scaled to controls: 0 for no effect and ±100 for the full control effect; nearly all actives have a fitted effect of over 55% in size
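Kinetic fluorescence helicase assay: unwinding of a quenched forked DNA duplex (100 nM final) with 2 mM ATP final raises red fluorescence (525/598 nm). Compounds sat 15 min at room temperature with 20 nM WRN beforehand.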
Active calls of the source: *; u = inconclusive; x = not tested or not shown; [ ] = dose if it differs, or a comment. The list is not random: actives were taken first. Their share in the collection is about 2.4%. Calls follow the shape of the dose curve; as a rule, active = well fitted curve in the direction sought with a large enough effect; inconclusive = small, poorly fitted or top-dose-only effect, or another doubt; inactive = no such curve, though single readings can be large; an effect the other way counts as inactive or inconclusive. Potency is read from the fitted curve at half-maximal effect.

SMILES	Pol beta inh	POLI inh	POLK inh	POLH inh	FEN1 inhibitor	WRN inhibitor
COc1cc(NS(=O)(=O)c2ccc(NC(=S)NC(=O)c3sc4ccccc4c3Cl)cc2)ncn1	-23%	u	-14%	25µM*	u	u
O=C(Nc1ccc(Cl)cc1Cl)[C@@H]1CC=C[C@@H]2CCN(C3CCCCC3)C(=O)[C@@H]21	x	4%	2%	x	14%	x
C/C=C/C=C/[C@H]1Cc2cc(O)cc(O)c2O1	50µM*	x	x	x	x	x
CC(C)(C)CC(C)(C)N=C1Nc2ccc(Cl)cc2NC12C[C@H]1CCC(=O)N3CC[C@@H](C2)[C@@H]13 (some centres not stated)	x	36%	-16%	x	u	x
COc1ncc2nc(-c3ccc(F)cc3)c(=O)n(-c3ccccc3)c2n1	x	x	1%[60.1 µM]	x	x	x
Cc1cc(=O)n(Cc2c(F)cccc2Cl)c2c1c(C)nn2C	0%	6%	14%	-20%	-10%	x
O=C(O)c1ccccc1-c1ccc(/C=C2\SC(=O)N(c3ccccc3)C2=O)o1	u	u	-24%	u	-14%	-6%[11.6 µM]
COc1cc(C=C2C(=O)c3ccccc3C2=O)cc(OC)c1OC	0%	89µM*	-11%	-2%	14%	-4%
COc1ccc(C(NC(=O)/C=C/c2ccco2)c2ccc(OC)cc2)cc1	16µM*	u	-7%	u	5%	-17%
CCN(CCCN(C)C)c1ccc(/C=C/c2ccnc3ccccc23)cc1	x	u	u	x	50µM*	x
CC(C)(C)c1nnc(NC(=O)C2CCN(C(=O)c3ccccc3)CC2)s1	x	u	-7%	x	-2%	x
CCCOc1ccc(N)cc1N	u	u	-30%	u	u	56µM*
Cc1ccc(C)c(S(=O)(=O)c2nnn3c2nc(Nc2ccc(F)c(Cl)c2)c2sccc23)c1	1%	21%	-6%	-5%	-1%	x
Cc1ccc(C(=O)OCC(=O)Nc2ncc(Cl)cc2Cl)cc1NC(=O)c1ccco1	u	50µM*	-28%	u	2%	-16%
O=C1C(=Cc2cccn2-c2ccccc2)C(=O)c2ccccc21	7%	37%	-15%	u	-1%	-20%[57.1 µM]
CC(C)(Oc1ccc(-c2ccco2)cc1)C(=O)O	40µM*	x	x	x	x	x
C/C=C(/C)C(=O)Nc1cccc(C2=NOC3(C2)C[C@H](C(N)=O)N(C(=O)Cc2ccc([N+](=O)[O-])cc2)C3)c1 (some centres not stated)	-1%	-4%	1%	-21%	11%	5%
O=C(COC(=O)c1ccccc1NCCO)Nc1cccc(S(=O)(=O)NC2=NCCCCC2)c1	x	40µM*	u	u	-6%	-8%[11.6 µM]
C[C@]12C=CC(=O)N[C@@H]1CC[C@@H]1C2CC[C@]2(C)C(C(=O)Nc3cc(C(F)(F)F)ccc3C(F)(F)F)CC[C@@H]12 (some centres not stated)	x	x	-6%[60.1 µM]	x	x	x
CCOC(=O)C(CC)Sc1ccc2nnc(-c3ccc(F)cc3)n2n1 (configuration not stated)	x	4%	10%	x	9%	x
COc1ccc(CCNC(=O)c2nnn(CC(=O)Nc3ccccc3C)c2N)cc1OC	20µM*	u	-11%	u	-21%	-8%
CCS(=O)(=O)c1c([N+](=O)[O-])ncn1C	1%	24%	11%	-13%	-2%	-3%

Screening results as filed in PubChem.
